{"source": "ChEMBL document CHEMBL4513146", "about": "“CO-ADD screening of Karazin Kharkiv National University (Ukraine) compounds”", "note": "Entries with a potency or affinity are not part of this list.", "data": [{"test_system": "Staphylococcus aureus", "conditions": "Concentration 32 ug.mL-1;; ASSAY_TEST Inhibition of Bacterial Growth; detection method Absorption (OD600); MEDIA CAMHB; plate type 384well; NBS; CORNING #3640; time 18 hr", "units": {"Inhibition": "%"}, "values": [{"smiles": "Cc1cc(C)cc(N(Cc2cc(C)ccc2C)S(=O)(=O)c2cccn3c(C)nnc23)c1", "Inhibition": 6.88}, {"smiles": "Cc1ccccc1Oc1nccn2c(=O)n(CC(=O)Nc3cc(Cl)ccc3Cl)nc12", "Inhibition": 0.32}, {"smiles": "CCC(C)NC(=O)Cn1nc2n(Cc3ccco3)c(=O)c3sccc3n2c1=O", "note": "(stereo not given)", "Inhibition": 7.96}, {"smiles": "NC(=O)Cn1nc2n(CCC(=O)NC3CCCCC3)c(=O)c3ccccc3n2c1=O", "Inhibition": 4.99}, {"smiles": "Cc1cc(C)c(NC(=O)Cn2nc3n(C)c(=O)c4c(c(-c5ccccc5)cn4C)n3c2=O)c(C)c1", "Inhibition": 6.14}, {"smiles": "Cc1ccc(NC(=O)Cn2nc3ccc(SC4CCCCC4)nn3c2=O)c(Cl)c1", "Inhibition": -1.24}, {"smiles": "Cc1cccc(Cn2nc3n(CCc4ccccc4)c(=O)c4sccc4n3c2=O)c1", "Inhibition": -3.57}, {"smiles": "Cc1nnc2c(=O)n(CC(=O)Nc3ccc(Br)cc3)c3ccccc3n12", "Inhibition": -6.47}, {"smiles": "C=Cc1ccc(CN(c2ccc(CC)cc2)S(=O)(=O)c2cccn3c(C)nnc23)cc1", "Inhibition": 9.91}, {"smiles": "CCOc1ccc(-n2ccn3c(SCC(=O)c4cccc(Cl)c4)nnc3c2=O)cc1", "Inhibition": 18.89}, {"smiles": "COc1ccc(-c2cc3c4nnc(SCC(=O)Nc5cc(Cl)ccc5C)n4ccn3n2)cc1", "Inhibition": -1.91}, {"smiles": "CCOC(=O)c1ccc(NC(=O)Cn2nc3ccc(Sc4cccc(F)c4)nn3c2=O)cc1", "Inhibition": 9.91}, {"smiles": "CCOc1ccc(NC(=O)Cn2nc3c(Oc4cccc(OC)c4)nccn3c2=O)cc1", "Inhibition": 13.11}, {"smiles": "COc1ccc(Cl)cc1NC(=O)Cn1nc2ccc(Sc3ccccc3)nn2c1=O", "Inhibition": -3.52}, {"smiles": "O=c1n(Cc2cccc(Cl)c2)nc2ccc(-c3ccccc3)nn12", "Inhibition": 13.35}, {"smiles": "Cc1ccc(CNC(=O)CSc2nnc3c(=O)n(-c4ccccc4)ccn23)cc1", "Inhibition": 12.76}, {"smiles": "Cc1cc(C)cc(N(Cc2cccc(Cl)c2)S(=O)(=O)c2cccn3cnnc23)c1", "Inhibition": 7.13}, {"smiles": "Cc1ccc(CNC(=O)Cn2nc3c(Sc4cccc(F)c4)nccn3c2=O)cc1", "Inhibition": -7.34}, {"smiles": "Cc1nnc2ccc(S(=O)(=O)N(Cc3ccccc3F)c3cccc(F)c3)cn12", "Inhibition": 9.15}, {"smiles": "O=C(CCc1nnc2c(N3CCCCC3)nc3ccccc3n12)NCc1ccccc1Cl", "Inhibition": 7.81}, {"smiles": "Cc1cc(C)cc(Nc2nc(C)cc3nn(CC(=O)NCc4ccco4)c(=O)n23)c1", "Inhibition": 4.89}, {"smiles": "CC(C)n1c(=O)c2ccc(C(=O)NC3CCCC3)cc2n2c(=O)n(Cc3cccc(C(F)(F)F)c3)nc12", "Inhibition": 8.2}, {"smiles": "CCc1nnc2c(S(=O)(=O)N(Cc3cccc(F)c3)c3cccc(C)c3)cccn12", "Inhibition": 12.77}, {"smiles": "N#Cc1ccc(NC(=O)Cn2nc3c(Oc4ccccc4)nccn3c2=O)cc1", "Inhibition": -0.45}, {"smiles": "N#Cc1ccc(NC(=O)CSc2nnc3c4cc(-c5ccc(F)cc5)nn4ccn23)cc1", "Inhibition": 5.96}, {"smiles": "COc1ccc(CNC(=O)Cn2nc3c4cc(-c5ccc(OC)cc5)nn4ccn3c2=O)cc1", "Inhibition": -1.74}, {"smiles": "COC(=O)c1ccc(NC(=O)Cn2nc3c(Oc4ccccc4C)nccn3c2=O)cc1", "Inhibition": -13.52}, {"smiles": "Cc1ccc(-c2cc3c4nn(CC(=O)NCc5ccccc5)c(=O)n4ccn3n2)cc1C", "Inhibition": -8}, {"smiles": "CCCCc1ccc(NC(=O)Cn2nc3c(N4CCN(c5ccccc5C)CC4)nccn3c2=O)cc1", "Inhibition": 0.53}, {"smiles": "COc1ccccc1CNC(=O)Cn1nc2c(SCc3ccc(Cl)cc3)nccn2c1=O", "Inhibition": 6.37}, {"smiles": "COc1ccc(C(=O)CSc2nnc3c(=O)n(-c4ccc(F)c(F)c4)ccn23)cc1", "Inhibition": 14.04}, {"smiles": "O=C(Cn1nc2ccc(SCc3ccc(Cl)cc3)nn2c1=O)Nc1ccccc1", "Inhibition": 5.05}, {"smiles": "Cc1ccc(-c2cc3c4nn(CC(=O)Nc5ccc6c(c5)OCO6)c(=O)n4ccn3n2)cc1", "Inhibition": 12.49}, {"smiles": "Cc1nnc2c(SCC(=O)N3CCN(c4ccccc4F)CC3)nc3ccccc3n12", "Inhibition": 19.81}, {"smiles": "O=C(CSc1nnc2c(=O)n(-c3ccccc3)ccn12)Nc1ccc(F)cc1", "Inhibition": 5.78}, {"smiles": "CCc1ccccc1Sc1nccn2c(=O)n(CC(=O)NCc3ccc(OC)cc3)nc12", "Inhibition": -5.48}, {"smiles": "COc1ccc(NC(=O)Cn2nc3c4cc(-c5ccc(C)c(C)c5)nn4ccn3c2=O)cc1", "Inhibition": 11.77}, {"smiles": "CCOC(=O)c1ccccc1NC(=O)CSc1nc2ccccc2n2c(C(C)C)nnc12", "Inhibition": 6}, {"smiles": "COc1ccc(NC(=O)CSc2nnc3c(=O)n(-c4ccccc4)ccn23)cc1OC", "Inhibition": 9.52}, {"smiles": "Cc1ccc(CN(c2ccc(C(C)C)cc2)S(=O)(=O)c2cccn3c(C)nnc23)cc1", "Inhibition": 3.26}]}, {"test_system": "Escherichia coli", "conditions": "Concentration 32 ug.mL-1;; ASSAY_TEST Inhibition of Bacterial Growth; detection method Absorption (OD600); MEDIA CAMHB; plate type 384well; NBS; CORNING #3640; time 18 hr", "units": {"Inhibition": "%"}, "values": [{"smiles": "Cc1cc(C)cc(N(Cc2cc(C)ccc2C)S(=O)(=O)c2cccn3c(C)nnc23)c1", "Inhibition": -2.32}, {"smiles": "Cc1ccccc1Oc1nccn2c(=O)n(CC(=O)Nc3cc(Cl)ccc3Cl)nc12", "Inhibition": -4.76}, {"smiles": "CCC(C)NC(=O)Cn1nc2n(Cc3ccco3)c(=O)c3sccc3n2c1=O", "note": "(stereo not given)", "Inhibition": 2.21}, {"smiles": "NC(=O)Cn1nc2n(CCC(=O)NC3CCCCC3)c(=O)c3ccccc3n2c1=O", "Inhibition": 0.77}, {"smiles": "Cc1cc(C)c(NC(=O)Cn2nc3n(C)c(=O)c4c(c(-c5ccccc5)cn4C)n3c2=O)c(C)c1", "Inhibition": 1.74}, {"smiles": "Cc1ccc(NC(=O)Cn2nc3ccc(SC4CCCCC4)nn3c2=O)c(Cl)c1", "Inhibition": -5.46}, {"smiles": "Cc1cccc(Cn2nc3n(CCc4ccccc4)c(=O)c4sccc4n3c2=O)c1", "Inhibition": -0.08}, {"smiles": "Cc1nnc2c(=O)n(CC(=O)Nc3ccc(Br)cc3)c3ccccc3n12", "Inhibition": 5.5}, {"smiles": "C=Cc1ccc(CN(c2ccc(CC)cc2)S(=O)(=O)c2cccn3c(C)nnc23)cc1", "Inhibition": -2.55}, {"smiles": "CCOc1ccc(-n2ccn3c(SCC(=O)c4cccc(Cl)c4)nnc3c2=O)cc1", "Inhibition": 0.66}, {"smiles": "COc1ccc(-c2cc3c4nnc(SCC(=O)Nc5cc(Cl)ccc5C)n4ccn3n2)cc1", "Inhibition": -8.79}, {"smiles": "CCOC(=O)c1ccc(NC(=O)Cn2nc3ccc(Sc4cccc(F)c4)nn3c2=O)cc1", "Inhibition": -1.47}, {"smiles": "CCOc1ccc(NC(=O)Cn2nc3c(Oc4cccc(OC)c4)nccn3c2=O)cc1", "Inhibition": 1.75}, {"smiles": "COc1ccc(Cl)cc1NC(=O)Cn1nc2ccc(Sc3ccccc3)nn2c1=O", "Inhibition": -9.25}, {"smiles": "O=c1n(Cc2cccc(Cl)c2)nc2ccc(-c3ccccc3)nn12", "Inhibition": 0.79}, {"smiles": "Cc1ccc(CNC(=O)CSc2nnc3c(=O)n(-c4ccccc4)ccn23)cc1", "Inhibition": 0.71}, {"smiles": "Cc1cc(C)cc(N(Cc2cccc(Cl)c2)S(=O)(=O)c2cccn3cnnc23)c1", "Inhibition": -3.73}, {"smiles": "Cc1ccc(CNC(=O)Cn2nc3c(Sc4cccc(F)c4)nccn3c2=O)cc1", "Inhibition": -12.92}, {"smiles": "Cc1nnc2ccc(S(=O)(=O)N(Cc3ccccc3F)c3cccc(F)c3)cn12", "Inhibition": -8.44}, {"smiles": "O=C(CCc1nnc2c(N3CCCCC3)nc3ccccc3n12)NCc1ccccc1Cl", "Inhibition": 4.64}, {"smiles": "Cc1cc(C)cc(Nc2nc(C)cc3nn(CC(=O)NCc4ccco4)c(=O)n23)c1", "Inhibition": -6.71}, {"smiles": "CC(C)n1c(=O)c2ccc(C(=O)NC3CCCC3)cc2n2c(=O)n(Cc3cccc(C(F)(F)F)c3)nc12", "Inhibition": 0.25}, {"smiles": "CCc1nnc2c(S(=O)(=O)N(Cc3cccc(F)c3)c3cccc(C)c3)cccn12", "Inhibition": -0.95}, {"smiles": "N#Cc1ccc(NC(=O)Cn2nc3c(Oc4ccccc4)nccn3c2=O)cc1", "Inhibition": -6.5}, {"smiles": "N#Cc1ccc(NC(=O)CSc2nnc3c4cc(-c5ccc(F)cc5)nn4ccn23)cc1", "Inhibition": -4.2}, {"smiles": "COc1ccc(CNC(=O)Cn2nc3c4cc(-c5ccc(OC)cc5)nn4ccn3c2=O)cc1", "Inhibition": -1.87}, {"smiles": "COC(=O)c1ccc(NC(=O)Cn2nc3c(Oc4ccccc4C)nccn3c2=O)cc1", "Inhibition": 1.22}, {"smiles": "Cc1ccc(-c2cc3c4nn(CC(=O)NCc5ccccc5)c(=O)n4ccn3n2)cc1C", "Inhibition": -9.14}, {"smiles": "CCCCc1ccc(NC(=O)Cn2nc3c(N4CCN(c5ccccc5C)CC4)nccn3c2=O)cc1", "Inhibition": -13.2}, {"smiles": "COc1ccccc1CNC(=O)Cn1nc2c(SCc3ccc(Cl)cc3)nccn2c1=O", "Inhibition": -3.98}, {"smiles": "COc1ccc(C(=O)CSc2nnc3c(=O)n(-c4ccc(F)c(F)c4)ccn23)cc1", "Inhibition": -0.82}, {"smiles": "O=C(Cn1nc2ccc(SCc3ccc(Cl)cc3)nn2c1=O)Nc1ccccc1", "Inhibition": -4.3}, {"smiles": "Cc1ccc(-c2cc3c4nn(CC(=O)Nc5ccc6c(c5)OCO6)c(=O)n4ccn3n2)cc1", "Inhibition": -1.53}, {"smiles": "Cc1nnc2c(SCC(=O)N3CCN(c4ccccc4F)CC3)nc3ccccc3n12", "Inhibition": 5.15}, {"smiles": "O=C(CSc1nnc2c(=O)n(-c3ccccc3)ccn12)Nc1ccc(F)cc1", "Inhibition": -2.43}, {"smiles": "CCc1ccccc1Sc1nccn2c(=O)n(CC(=O)NCc3ccc(OC)cc3)nc12", "Inhibition": -1.47}, {"smiles": "COc1ccc(NC(=O)Cn2nc3c4cc(-c5ccc(C)c(C)c5)nn4ccn3c2=O)cc1", "Inhibition": -2.93}, {"smiles": "CCOC(=O)c1ccccc1NC(=O)CSc1nc2ccccc2n2c(C(C)C)nnc12", "Inhibition": -2.48}, {"smiles": "COc1ccc(NC(=O)CSc2nnc3c(=O)n(-c4ccccc4)ccn23)cc1OC", "Inhibition": -7.32}, {"smiles": "Cc1ccc(CN(c2ccc(C(C)C)cc2)S(=O)(=O)c2cccn3c(C)nnc23)cc1", "Inhibition": -8.61}]}]}
